Reference: PubChem BioAssay (Tox21)
Inconclusive results are not listed. Activity calls are given as the source filed them. Unless noted, calls come from the whole dose curve.

Legend:
[1] = Nuclear factor erythroid 2-related factor 2/antioxidant responsive element (Nrf2/ARE) small molecule agonists: qHTS cell viability counter screen in human keratinocytes (AID 1919968; active = well fitted curve in the direction sought with a large enough effect in the repeat runs; an effect the other way counts as inactive or inconclusive; note: nearly all actives have a fitted effect of over 55% in size; note: potency is the fitted concentration of half-maximal effect)
Method in brief: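 CellTiter-Fluor fluorescence, read 1 h after reagent, gave viability in the same wells as the ARE-luciferase assay. KeratinoSens cells (1,500/well) had 23 h compound exposure at 37 C/5% CO2 following 5 h plating.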

[2] = Nuclear factor erythroid 2-related factor 2/antioxidant responsive element (Nrf2/ARE) small molecule agonists: luciferase reporter gene qHTS assay in human keratinocytes (AID 1919969); note: nearly all actives have a fitted effect of over 35% in size; note: potency is the fitted concentration of half-maximal effect
[3] = molecular target: KiSS-1 receptor (Homo sapiens) (UniProt Q969F8); assay: Human kisspeptin (KISS1R) small molecule agonists, calcium flux assay in KISS1R-HEK293 cells (AID 1920064; active = well fitted curve in the direction sought with a large enough effect in the repeat runs; an effect the other way counts as inactive or inconclusive)
Method in brief: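 Agonist mode: intracellular calcium rise tracked at 1 s intervals over 3 min (480/540 nm) immediately after compound addition to dye-loaded KISS1R-HEK293 stable cells. Each compound tested at 15 concentrations in triplicate.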

[4] = G protein-coupled receptor (GPCR) small molecule agonists, calcium flux assay: HEK293 wild type cell line counter screen (AID 1920065)
Method in brief: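 Calcium flux counter screen: compound added in agonist mode at 15 concentrations in triplicate to dye-loaded parental HEK293 cells. Fluorescence (480/540) read kinetically for 3 min; ATP served as positive control.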

[5] = p53 small molecule agonists, cell-based qHTS assay with human liver microsomes (AID 1963577)
Method in brief: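 Compounds act here after metabolic activation: human liver microsomes and NADPH, both at 0.5 mg/mL final, were co-added to p53RE-bla cells. Incubation ran 16 h at 37 C, followed by LiveBLAzer detection.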

[6] = p53 small molecule agonists, cell-based qHTS assay with rat liver microsomes (AID 1963578)
Method in brief: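 Read-out is beta-lactamase reporter fluorescence (LiveBLAzer, 2 h, room temperature, dark) in p53RE-bla cells treated 16 h at 37 C with compound, rat liver microsomes and NADPH, both 0.5 mg/mL final.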

[7] = p53 small molecule agonists, cell-based qHTS assay with human liver microsomes: qHTS cell viability counter screen (AID 1963579); note: nearly all actives have a fitted effect of over 45% in size
Method in brief: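 Cells carrying the p53 response-element beta-lactamase reporter are treated for 16 h at 37 C with test compounds in the presence of human liver microsomes and NADPH (both 0.5 mg/mL final); ATP-based CellTiter-Glo luminescence then reports viability.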

[8] = p53 small molecule agonists, cell-based qHTS assay with rat liver microsomes: qHTS cell viability counter screen (AID 1963580); note: nearly all actives have a fitted effect of over 45% in size
Method in brief: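 Cytotoxicity counter screen: intracellular ATP read by CellTiter-Glo luminescence in the p53 reporter wells. HCT-116 p53RE-bla cells were treated for 16 h at 37 C alongside rat liver microsomes and NADPH, each 0.5 mg/mL final.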

[9] = p53 small molecule agonists, cell-based qHTS assay: qHTS cell viability counter screen (AID 1963581); note: nearly all actives have a fitted effect of over 45% in size
Method in brief: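 Counter screen read by CellTiter-Glo luminescence (ATP content, 30 min at room temperature), run in the same wells as the beta-lactamase reporter read. HCT-116 p53RE-bla cells saw compounds for 16 h at 37 C.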

[10] = molecular target: 5-hydroxytryptamine receptor 2A (Homo sapiens) (UniProt P28223); assay: 5-hydroxytryptamine receptor 2A (HTR2A) small molecule antagonists, cell-based qHTS assay (AID 1963586); note: nearly all actives have a fitted effect of over 45% in size
Method in brief: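 CHO cells stably expressing human HTR2A were plated for 18 h at 37 C, then loaded with calcium dye for 1 h. Compounds were preincubated 5 min at room temperature before DOI (4 nM solution) was added. Kinetic fluorescence was read for 3 min.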

[11] = molecular target: 5-hydroxytryptamine receptor 2A (Homo sapiens) (UniProt P28223); assay: 5-hydroxytryptamine receptor 2A (HTR2A) small molecule agonists, cell-based qHTS assay (AID 1963587); note: nearly all actives have a fitted effect of over 30% in size
Method in brief: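 Kinetic calcium-flux fluorescence (2 min, 1 sec intervals) after compound addition in agonist mode. HTR2A-CHO cells were cultured 18 h, then dye-loaded 1 h at 37 C.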

[12] = molecular target: Muscarinic acetylcholine receptor M1 (Homo sapiens) (UniProt P11229); assay: Cholinergic receptor muscarinic 1 (CHRM1) small molecule antagonists, cell-based qHTS assay (AID 1963588); note: nearly all actives have a fitted effect of over 40% in size
Method in brief: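 Compounds were tested at 15 concentrations in three independent runs. Dye-loaded CHRM1-CHO cells were exposed 5 min at room temperature before stimulation by acetylcholine added at 50nM. Intracellular calcium was read kinetically on FDSS for 3 min.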

[13] = molecular target: Muscarinic acetylcholine receptor M1 (Homo sapiens) (UniProt P11229); assay: Cholinergic receptor muscarinic 1 (CHRM1) small molecule agonists, cell-based qHTS assay (AID 1963589); note: nearly all actives have a fitted effect of over 35% in size
Method in brief: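 Agonist-mode calcium-flux screen: compounds at 15 concentrations, three independent runs, were pin-transferred onto dye-loaded human CHRM1-CHO cells. Fluorescence was then recorded kinetically every second over minutes.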

[14] = cAMP Responsive Elements (CRE) small molecule antagonists, cell-based qHTS assay (AID 1963591; active = well fitted inhibition curve with a large enough effect in the signal ratio in the repeat runs, not every such curve was filed as active; the % refers to the signal ratio)
Method in brief: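 Antagonist mode: compounds are added alongside the adenylyl cyclase activator NKH477 (0.25 uM final) to CRE-bla HEK293T cells for 3 h. LiveBLAzer FRET substrate, 2 h at room temperature, reports bla expression.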

[15] = molecular target: Beta-2 adrenergic receptor (Homo sapiens) (UniProt P07550); assay: Adrenergic beta2 receptor (ADRB2) small molecule antagonists, cell-based qHTS assay (AID 1963592); note: series mostly up to about 92 µM; nearly all actives have a fitted effect of over 50% in size
Method in brief: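 Assay format: CHO-ADRB2 cells, 18-20hr seeding at 37C/5% CO2, then compound plus 1nM isoproterenol agonist mix for 0.5hr RT. Homogeneous time-resolved fluorescence cAMP detection after 1hr, expressed as 665/615 nm ratio.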

[16] = molecular target: D(2) dopamine receptor (Homo sapiens) (UniProt P14416); assay: Dopamine D2 receptor (DRD2) small molecule agonists, cell-based qHTS assay (AID 1963594); note: nearly all actives have a fitted effect of over 35% in size
Method in brief: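 cAMP accumulation in DRD2-HEK293 cells measured by HTRF after 1 h detection; compounds added 10 min before NKH477 (200nM […]) forskolin-analogue stimulation, 30 min at room temperature, with Ro20-1724 present at 0.1 mM final.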

[17] = molecular target: D(2) dopamine receptor (Homo sapiens) (UniProt P14416); assay: Dopamine D2 receptor (DRD2) small molecule antagonists, cell-based qHTS assay (AID 1963595; active = well fitted inhibition curve with a large enough effect in the signal ratio in the repeat runs, with a control signal flat; the % refers to the signal ratio)
Method in brief: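 HEK293 cells stably expressing DRD2, preincubated with 0.1 mM Ro20-1724 and compounds 10 min, were stimulated with 200 nM NKH477 plus 12 nM quinpirole for 30 min at room temperature; cAMP measured by HTRF (665/620 nm).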

[18] = p53 small molecule agonists, cell-based qHTS assay (AID 1963582; active = well fitted activation curve with a large enough effect in the signal ratio in the repeat runs, not every such curve was filed as active; the % refers to the signal ratio)
Method in brief: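 Read-out is beta-lactamase FRET fluorescence after 2 h at room temperature with LiveBLAzer B/G substrate. p53 response element-bla cells were treated 16 h at 37 C with compounds in DMSO, added 5 h after seeding.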

[19] = cAMP Responsive Elements (CRE) small molecule agonists, cell-based qHTS assay (AID 1963590)
Method in brief: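 Agonist mode: compound added to CRE-bla HEK 293T cells (2,000/well, 18 h after plating) for 3 h at 37 C/5% CO2. Reporter activity detected via FRET beta-lactamase substrate, 2 h room-temperature loading.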

Measured: Potency

Sequence of D(2) dopamine receptor (Homo sapiens) (P14416 whole entry, looked up): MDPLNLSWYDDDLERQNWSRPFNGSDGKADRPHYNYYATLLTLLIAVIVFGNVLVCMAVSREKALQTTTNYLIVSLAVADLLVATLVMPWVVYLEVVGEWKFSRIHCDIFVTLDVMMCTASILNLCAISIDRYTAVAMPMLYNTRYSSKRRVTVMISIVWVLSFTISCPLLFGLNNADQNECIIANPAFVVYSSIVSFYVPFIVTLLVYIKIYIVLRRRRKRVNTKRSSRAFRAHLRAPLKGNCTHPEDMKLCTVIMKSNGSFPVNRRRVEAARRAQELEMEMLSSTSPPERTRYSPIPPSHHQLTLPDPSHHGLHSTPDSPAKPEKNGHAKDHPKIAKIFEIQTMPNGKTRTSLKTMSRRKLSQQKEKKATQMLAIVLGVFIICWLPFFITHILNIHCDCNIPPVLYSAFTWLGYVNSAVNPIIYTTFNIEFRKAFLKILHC
Sequence of KiSS-1 receptor (Homo sapiens) (Q969F8 whole entry, looked up): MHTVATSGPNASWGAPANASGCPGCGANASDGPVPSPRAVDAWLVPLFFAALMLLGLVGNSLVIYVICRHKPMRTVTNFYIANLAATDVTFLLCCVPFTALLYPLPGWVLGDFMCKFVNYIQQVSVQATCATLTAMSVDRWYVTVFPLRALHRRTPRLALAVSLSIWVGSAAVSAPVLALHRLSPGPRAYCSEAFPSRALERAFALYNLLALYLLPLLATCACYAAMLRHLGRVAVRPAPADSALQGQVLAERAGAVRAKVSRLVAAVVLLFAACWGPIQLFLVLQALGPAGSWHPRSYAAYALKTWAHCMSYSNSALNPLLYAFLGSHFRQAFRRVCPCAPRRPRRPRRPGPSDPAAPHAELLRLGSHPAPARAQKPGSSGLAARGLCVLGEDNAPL
Sequence of Beta-2 adrenergic receptor (Homo sapiens) (P07550 whole entry, looked up): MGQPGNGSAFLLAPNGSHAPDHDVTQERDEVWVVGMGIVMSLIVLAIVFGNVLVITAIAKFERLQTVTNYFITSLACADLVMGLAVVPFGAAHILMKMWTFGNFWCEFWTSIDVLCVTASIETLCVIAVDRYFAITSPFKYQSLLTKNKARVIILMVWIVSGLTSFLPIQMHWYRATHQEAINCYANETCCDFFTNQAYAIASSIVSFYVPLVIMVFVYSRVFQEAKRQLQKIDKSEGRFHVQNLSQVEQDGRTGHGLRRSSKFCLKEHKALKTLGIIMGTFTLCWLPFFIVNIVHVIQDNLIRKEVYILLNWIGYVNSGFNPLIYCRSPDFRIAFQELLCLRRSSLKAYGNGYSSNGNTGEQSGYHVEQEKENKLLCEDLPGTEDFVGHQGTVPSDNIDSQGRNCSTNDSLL
Sequence of 5-hydroxytryptamine receptor 2A (Homo sapiens) (P28223 whole entry, looked up): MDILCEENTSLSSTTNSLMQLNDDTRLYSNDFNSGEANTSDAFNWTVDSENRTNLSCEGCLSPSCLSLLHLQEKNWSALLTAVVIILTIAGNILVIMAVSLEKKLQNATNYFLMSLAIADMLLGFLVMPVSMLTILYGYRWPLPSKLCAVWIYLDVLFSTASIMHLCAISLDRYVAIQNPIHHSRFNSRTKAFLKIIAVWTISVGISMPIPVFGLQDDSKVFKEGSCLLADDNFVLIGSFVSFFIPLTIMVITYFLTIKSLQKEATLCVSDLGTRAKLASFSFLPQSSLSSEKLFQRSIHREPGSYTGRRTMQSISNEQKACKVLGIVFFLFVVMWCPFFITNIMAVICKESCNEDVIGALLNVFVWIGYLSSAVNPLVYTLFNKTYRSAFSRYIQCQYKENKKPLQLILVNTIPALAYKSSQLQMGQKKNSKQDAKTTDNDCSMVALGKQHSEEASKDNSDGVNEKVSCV
Sequence of Muscarinic acetylcholine receptor M1 (Homo sapiens) (P11229 whole entry, looked up): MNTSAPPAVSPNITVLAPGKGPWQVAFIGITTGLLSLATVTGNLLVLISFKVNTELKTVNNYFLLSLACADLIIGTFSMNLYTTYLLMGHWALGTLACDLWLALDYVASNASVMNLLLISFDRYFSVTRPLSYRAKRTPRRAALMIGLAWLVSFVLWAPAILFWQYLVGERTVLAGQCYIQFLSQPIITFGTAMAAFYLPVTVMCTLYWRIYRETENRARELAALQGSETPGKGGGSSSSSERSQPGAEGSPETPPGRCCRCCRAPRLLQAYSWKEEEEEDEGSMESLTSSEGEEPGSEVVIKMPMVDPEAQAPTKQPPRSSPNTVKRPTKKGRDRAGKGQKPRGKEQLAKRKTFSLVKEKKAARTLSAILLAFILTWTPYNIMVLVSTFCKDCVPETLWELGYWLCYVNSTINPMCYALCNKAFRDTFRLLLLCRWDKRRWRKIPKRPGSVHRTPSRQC

CC(C)COC(=O)COc1cc(Cl)c(Cl)cc1Cl
inactive: [1] | [2] | [3] | [4] | [5] | [6] | [7] | [8] | [9] | [10] | [11] | [12] | [13] | [14] | [15] | [16] | [17]

Cc1scc2c1N(C(=O)CN1CCN(C)CC1)c1ccccc1NC2=O
inactive: [1] | [2] | [3] | [4] | [5] | [6] | [7] | [8] | [9] | [18] | [10] | [11] | [13] | [19] | [14] | [15] | [16] | [17]

O=C(NCCN1CCOCC1)c1ccc(Cl)cc1
inactive: [1] | [2] | [3] | [4] | [5] | [6] | [7] | [8] | [9] | [18] | [19] | [14] | [15] | [17]

Clc1cccnc1
inactive: [1] | [2] | [3] | [4] | [5] | [6] | [7] | [8] | [9] | [10] | [11] | [12] | [19] | [14] | [15] | [16]

NS(=O)(=O)c1cc2c(cc1Cl)NC(C(Cl)Cl)NS2(=O)=O (stereo not given)
inactive: [1] | [2] | [3] | [4] | [5] | [6] | [7] | [8] | [9] | [18] | [19] | [14] | [15] | [16] | [17]

Cc1cccc(Nc2ccncc2S(=O)(=O)NC(=O)NC(C)C)c1
inactive: [1] | [2] | [3] | [4] | [5] | [6] | [7] | [8] | [9] | [18] | [19] | [14] | [15] | [16] | [17]

Cc1cccc(C(C)(C)C)c1O
inactive: [1] | [2] | [3] | [4] | [5] | [6] | [7] | [8] | [9] | [18] | [13] | [19] | [15] | [16] | [17]

O=CCCc1ccccc1
inactive: [1] | [2] | [3] | [4] | [7] | [8] | [10] | [11] | [13] | [14] | [15] | [16] | [17]

ClC(Cl)(Br)Br
inactive: [1] | [2] | [3] | [4] | [5] | [7] | [8] | [9] | [10] | [11] | [12] | [13] | [19] | [15] | [16] | [17]

Cc1cc(O)ccc1N
active: [1] 61.4 µM | [2] 54.8 µM
inactive: [3] | [4] | [5] | [6] | [8] | [11] | [12] | [13] | [14] | [15] | [17]

C=CS(=O)(=O)O
inactive: [1] | [2] | [3] | [4] | [6] | [7] | [9] | [10] | [11] | [12] | [13] | [14] | [16] | [17]

CCCCN1CCCC[C@H]1C(=O)Nc1c(C)cccc1C
inactive: [1] | [2] | [4] | [5] | [6] | [7] | [8] | [9] | [18] | [15] | [16] | [17]

CN1CCC(=C2c3ccccc3CC(=O)c3sccc32)CC1
inactive: [1] | [2] | [3] | [4] | [6] | [7] | [8] | [18] | [14] | [15] | [16] | [17]

CC[C@@H](CO)NCCN[C@@H](CC)CO
inactive: [1] | [2] | [3] | [5] | [6] | [8] | [18] | [19] | [14] | [15] | [16] | [17]

CCOC(=O)CS
inactive: [1] | [3] | [4] | [5] | [7] | [8] | [9] | [10] | [12] | [13] | [19] | [14] | [15] | [16] | [17]
active: [2] 70.5 µM

CCCCN(CCCC)C(=O)N(CCCC)CCCC
active: [2] 61.1 µM
inactive: [1] | [3] | [4] | [5] | [8] | [9] | [18] | [10] | [11] | [12] | [13] | [14] | [15] | [16] | [17]

COc1c(C)c2c(c(O)c1C/C=C(\C)CCC(=O)OCCN1CCOCC1)C(=O)OC2
inactive: [1] | [2] | [3] | [4] | [5] | [6] | [8] | [9] | [15] | [16] | [17]
